14-3-3g Raf = 14-3-3 gamma protein interaction modulation. P61981. FP, 14-3-3gamma / TMR-pS259-Raf peptide binding. inhibition, % at 40 µM. 0.19% of 160,000 active; in the data active means inhibition above about 30%
Target sequence (P61981 whole entry, looked up): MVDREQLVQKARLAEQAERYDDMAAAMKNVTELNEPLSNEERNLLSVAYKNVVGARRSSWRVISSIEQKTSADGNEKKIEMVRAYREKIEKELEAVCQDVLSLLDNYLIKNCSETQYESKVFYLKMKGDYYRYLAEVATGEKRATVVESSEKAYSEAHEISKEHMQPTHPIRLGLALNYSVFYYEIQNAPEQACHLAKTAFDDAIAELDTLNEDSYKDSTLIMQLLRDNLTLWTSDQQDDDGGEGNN
Large screens that a line does not name were inactive; ! = repeats disagree. Only a selection was taken, and hits are over-represented in it overall.

CCOc1ccc2[nH]c(=O)c(CN(C(=O)N3CCOCC3)C3CC3)cc2c1	none
Cc1cccc(Nc2ccc3noc4c3c2C(=O)c2ccccc2-4)c1	none
O=c1c(-c2ccc3c(c2)OCCO3)coc2c(CN3CCOCC3)c(O)ccc12	none
CCCNC(=O)CCN1C(=O)c2ccccc2C1=O	none
O=C(NCc1cccnc1)C1CCC(CNS(=O)(=O)c2ccccc2)CC1 (stereo not drawn)	none
COc1ccc(OC)c(NC(=O)CCN2CCCCC2)c1	none
CCc1ccc(C2Nc3ccccc3-c3nnc(SC)nc3O2)cc1 (stereo not drawn)	14-3-3g Raf 148.8
CC1(C)Cc2nc3sc4c(N5CCCCC5)ncnc4c3cc2CO1	none
C=CCN(CC=C)C(=O)C[n+]1ccc(C(N)=O)cc1	14-3-3g Raf 40
O=C(NCCc1ccccc1)c1c[nH]c2ccc(S(=O)(=O)N3CCN(c4ccc(F)cc4)CC3)cc2c1=O	none
Cc1cccc(C2C=C(c3ccc(Cl)cc3)Nc3nnnn32)c1 (stereo not drawn)	none
CCC(Sc1nc2ccccc2c(=O)n1CC1CCCO1)C(=O)N1CCOCC1 (stereo not drawn)	none
COc1cccc2cc(C(=O)C[n+]3ccc(N(C)C)cc3)c(=O)oc12	none
O=C(c1cccs1)N1CC(=O)N(CCc2ccccc2)C(=O)C1	none
CCCSc1nnc2c(n1)OC(c1cc3c(cc1Cl)OCO3)Nc1ccccc1-2 (stereo not drawn)	none
CC(=O)N1c2ccc(S(=O)(=O)CCC(=O)Nc3ccc(C)c(C)c3)cc2CC1C (stereo not drawn)	none
CCc1ccc(NC(=O)c2oc(=O)c3ccccc3c2-c2ccc(C)cc2)cc1	none
NS(=O)(=O)c1ccc(CCNC(=O)c2cccn3c(=O)c4cc5ccccc5cc4nc23)cc1	14-3-3g Raf 91.4
Cc1cc(N2CCOCC2)nc2ccc([N+](=O)[O-])cc12	none
CCOc1cc2[nH]c(=O)n(Cc3ccc(OC)cc3)c(=O)c2cc1OCC	none
C=CCN(CC=C)C(=O)C[n+]1cccc(C(N)=O)c1	none
c1ccc(SCCN2CCOCC2)cc1	none
Cc1ccc(NC2OC(CO)C(O)C(O)C2O)c([N+](=O)[O-])c1 (stereo not drawn)	none
CCN(CC)C(=O)C[n+]1ccc(C(N)=O)cc1	none
CC(C)(C)C(=O)CSc1nc2ccccc2c(=O)n1Cc1cccs1	none
COc1ccc(C2C(C(=O)c3cccs3)=C(O)C(=O)N2c2nnc(C)s2)cc1OC (stereo not drawn)	none
CCCSc1nnc2c(n1)OC(c1ccccc1Cl)Nc1ccccc1-2 (stereo not drawn)	14-3-3g Raf 33
CCSc1nnc2c(n1)OC(c1ccccc1Cl)Nc1ccccc1-2 (stereo not drawn)	14-3-3g Raf 98.3
CCSc1nnc2c(n1)OC(c1cc3c(cc1Cl)OCO3)Nc1ccccc1-2 (stereo not drawn)	none
CC(NC(=O)c1cc2c(=O)n3ccccc3nc2s1)c1ccccc1 (stereo not drawn)	none
Cc1cccc(C2C=C(c3ccc(Br)s3)Nc3nnnn32)c1 (stereo not drawn)	14-3-3g Raf 48.1
CSc1nnc2c(n1)OC(c1ccncc1)Nc1ccccc1-2 (stereo not drawn)	none
COC(=O)C1=C(N)N(c2ccccc2F)C2=C(C(=O)CCC2)C1c1ccc2c(c1)OCO2 (stereo not drawn)	none
O=C(NCCn1ccc2ccccc21)c1cc(Cl)ccc1[N+](=O)[O-]	none
CN1C(=O)c2ccccc2C(C(=O)N2CCN(Cc3ccc4c(c3)OCO4)CC2)C1c1c[nH]c2ccccc12 (stereo not drawn)	none
O=C(O)CC(C(=O)OCC1CCCO1)N1CCOCC1 (stereo not drawn)	none
O=C1CN(S(=O)(=O)c2ccc(F)cc2)CC(=O)N1CCc1ccccc1	none
COc1cc(OC)c(C2C(C(=O)Nc3ccc(C)cc3C)=C(C)Nc3nc4ccccc4n32)cc1OC (stereo not drawn)	none
CCCCOC(=O)N1CCOCCOCCN(C(=O)OCCCC)CCOCCOCC1	none
O=C1CN(C(=O)C2CCCC2)C(c2ccccc2)c2cc(Cl)ccc2N1 (stereo not drawn)	none
N#Cc1c(NCSCc2ccccc2)sc2c1CCCCC2	none
COc1ccc(Br)cc1C1Nc2ccc(Br)cc2-c2nnc(SC)nc2O1 (stereo not drawn)	none
CCC(C)OC(=O)C1=C(C)NC2=C(C(=O)C(C(=O)OC)C(C)C2)C1c1coc2ccc(C)cc2c1=O (stereo not drawn)	none
COc1ccc(OC)c(NC(=O)c2c(C)c(-c3ccccc3)nc3ccccc23)c1	14-3-3g Raf 53.3
COc1cc2c(cc1OC)C(COc1cccc(C(F)(F)F)c1)N(C(=O)c1ccccc1[N+](=O)[O-])CC2 (stereo not drawn)	none
COc1ccc(C2=NN(c3ccccc3)C(c3ccc(OC)cc3)C2)cc1 (stereo not drawn)	none
Clc1ccc2nc(-c3ccco3)c(Nc3ccc4c(c3)OCCO4)n2c1	none
CCN(c1ccccc1C)S(=O)(=O)c1ccc(NC(C)=O)cc1	none
O=C(Nc1ccc(Br)cn1)C1CC1	none
CS(=O)(=O)Nc1ccc(C2=NN(S(C)(=O)=O)C(c3ccccc3F)C2)cc1 (stereo not drawn)	none
CC1=C(C(=O)OCCc2ccccc2)C(c2ccc(N(C)C)cc2)C2=C(CCCC2=O)N1 (stereo not drawn)	none
COc1ccc(S(=O)(=O)NCCC(=O)NCc2cccs2)cc1	none
O=C(C1=C(O)C(=O)N(c2nncs2)C1c1cccc(Br)c1)c1cccs1 (stereo not drawn)	14-3-3g Raf 84
CCOc1cc2oc(C(F)(F)F)c(Oc3ccccc3)c(=O)c2cc1CC	none
CCSc1nnc2c(n1)OC(c1ccc3ccccc3c1)Nc1ccccc1-2 (stereo not drawn)	14-3-3g Raf 139.0
CN(C)c1c(CN2CCCCC2)c(=O)oc2ccccc12	none
O=C(Nc1nc2ccc3ccccc3c2s1)c1cccc(Cl)c1	none
CCCCSc1nnc2c(n1)OC1(CCCC1)Nc1ccccc1-2	14-3-3g Raf 117
c1ccc(COCCOCCN2CCOCCOCCOCCOCCOCC2)cc1	14-3-3g Raf 119.5
CCCS(=O)(=O)N1N=C(c2ccc(NS(C)(=O)=O)cc2)CC1c1ccccc1F (stereo not drawn)	14-3-3g Raf 70.7
CSc1nnc2c(n1)OC(c1ccccc1Br)Nc1ccccc1-2 (stereo not drawn)	14-3-3g Raf 41
Fc1ccc(-n2cc(-c3ccc(Cl)cc3)[nH]c2=S)cc1	none
COc1ccc(NC(=O)CSc2nc3[nH]ncc3c(=O)n2-c2ccc(C)c(Cl)c2)c(OC)c1	none
CCOc1ccccc1-n1cnc2cc(C(=O)NCc3ccco3)ccc21	none
CC(=O)Nc1ccc(S(=O)(=O)N2CCCCC2c2cccnc2)cc1 (stereo not drawn)	none
CCOC(=O)c1ccc(NC(=O)c2c(NC(=O)CC)sc3c2CCC(C)C3)cc1 (stereo not drawn)	none
Cc1ccc(N2N=C(c3ccccc3)CC2c2ccccc2)cc1 (stereo not drawn)	none
CCCCNc1ncc(C(C)=O)c2ccccc12	none
Cc1ccc(C)c(NC(=O)CSc2cn(Cc3ccc(F)cc3)c3ccccc23)c1	none
O=[N+]([O-])c1cc(S(=O)(=O)NCC2CCCO2)ccc1Cl (stereo not drawn)	none
CCOCCCn1c(=N)c(C(=O)NC2CCCCC2)cc2c(=O)n3cccc(C)c3nc21	none
CCCCCn1c(N)c(C#N)c2nc3ccccc3nc21	none
CCc1ccc(C2=CC(c3cccc(C)c3)n3nnnc3N2)cc1 (stereo not drawn)	none

Screens (PubChem BioAssay)
